HGIII-sPLA2 inh: Inhibits HGIII-sPLA2 liposome hydrolysis, primary screen | AID 743126 | inhibition, % at 12.2 µM | hit rate 0.56% among 370,000 | QFRET BODIPY PC-A2 liposome hydrolysis, fluorescence;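 active = inhibition above mean plus 3 SD of compounds lying within the high and low control bounds, cut at about 19% in these data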;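 also: 0% = median of test compound wells and 100% = no enzyme DMSO wells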
H9c2 protect: protects H9c2 cardiomyocytes from peroxide injury; H2O2 injury protection, ATPLite, 2 h; protection from H2O2 cell death, % at 20 µM; hit rate 0.63% among 360,000;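 active = compounds giving at least 50% protection of heart cells from peroxide-induced death in the single-dose screen, raw or plate-pattern-corrected value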;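 also: 0% = DMSO wells with peroxide and 100% = DMSO wells without peroxide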
ABHD5 PLIN5 PPI: blocks binding of human ABHD5 to perilipin-5; Split G. princeps luciferase complementation, luminescence, 4 h; hit rate 0.78% among 360,000; inhibition, % at 4 µM; AID 602281;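 active = inhibition above the mean inhibition across every tested compound plus 3 SD, cut at about 22% in these data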;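 also: 0% = DMSO only wells and the 100% control is not disclosed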
DAGLB inh: diacylglycerol lipase beta (human) inhibition; Q8NCG7; HEK293T DAGLB membrane lysate, EnzChek fluorogenic substrate; inhibition, % at 5.17 µM; hit rate 0.059% among 340,000; AID 504411; in the data active = inhibition above about 34%;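 also: 0% = enzyme with vehicle and 100% = wells lacking enzyme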
Rtt109 Vps75: C. albicans Rtt109 histone acetyltransferase inhibition. purified Rtt109/Vps75, ThioGlo CoA-SH fluorescence, 4 h. inhibition, % at 34.9 µM. hit rate 0.16% among 330,000. AID 540336. Q5AAJ8;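 active = inhibition of at least 50% in every replicate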
Target sequence (Q5AAJ8 whole entry, looked up): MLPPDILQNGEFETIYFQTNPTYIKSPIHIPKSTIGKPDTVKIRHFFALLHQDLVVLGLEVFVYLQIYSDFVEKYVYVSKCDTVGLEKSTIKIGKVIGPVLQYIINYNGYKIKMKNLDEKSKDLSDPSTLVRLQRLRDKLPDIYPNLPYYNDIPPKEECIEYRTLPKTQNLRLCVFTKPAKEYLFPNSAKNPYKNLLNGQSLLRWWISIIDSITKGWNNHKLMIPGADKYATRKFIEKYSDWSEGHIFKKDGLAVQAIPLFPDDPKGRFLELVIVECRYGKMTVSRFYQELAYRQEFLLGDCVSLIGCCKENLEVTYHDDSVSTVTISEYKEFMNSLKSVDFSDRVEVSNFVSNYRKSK
Myeloid diff MLP: compounds promoting myeloid differentiation. ER-HoxA9 myeloid progenitors, lysozyme-GFP differentiation, flow cytometry. calls only at 10 µM. hit rate 1% among 360,000. AID 624256;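 active = normalized GFP-positive differentiation at or above the plate's own cutoff, the solvent-only control mean plus 3 SD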;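 also: cells exposed to compound for four days before flow analysis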
Myeloid diff CP1: promotes myeloid progenitor differentiation; shares compounds with Myeloid diff MLP; ER-HoxA9 myeloid progenitors, GFP/Mac1 double-positive flow; calls only; hit rate 2% among 2,300; AID 651706;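 active = share of green or green-and-red cells above 9 and 9% in run 1 or 4 and 3% in run 2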
GFP autofluor: flagged as fluorescent in myeloid differentiation counter-screen; shares compounds with Myeloid diff MLP; ER-HoxA9 myeloid progenitors, no estrogen, GFP autofluorescence flow cytometry; vehicle wells 0%, positive control 100%; fluorescence response, % (test concentration not listed); hit rate 7.4% among 2,300;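 active = over 5% cells positive for green fluorescent reporter, or over 2% positive for both it and APC stain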;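 also: range taken on the double positive population between DMSO and positive control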
* marks the source's active call; other numbers are inactive results. Hits are enriched below; roughly 2.9% of the tested compounds scored in any of these assays.

COc1cc2c(cc1NC(=O)CSc1nnc(-c3cnccn3)n1-c1ccc(C)cc1)oc1ccccc12 was read as HGIII-sPLA2 inh -1.
Screening Cc1ccc([C@H]2C[C@H](n3cc(C4CC4)nn3)[C@@H](O)CN2Cc2cccs2)cc1 returned HGIII-sPLA2 inh -12, H9c2 protect -7, ABHD5 PLIN5 PPI -11, DAGLB inh -3, Myeloid diff MLP inactive, Myeloid diff CP1 inactive and GFP autofluor 1.
`COc1cccc(C(=O)NC2CCCc3c2cnn3-c2cc(C)cc(C)c2)c1` (stereo unspecified) gave HGIII-sPLA2 inh -2, H9c2 protect -5, ABHD5 PLIN5 PPI 5, DAGLB inh -4, Rtt109 Vps75 27 and Myeloid diff MLP inactive.
`COc1ccc(CN(C(=O)c2ccco2)c2ccc(C)c(C)c2)cc1` gave HGIII-sPLA2 inh 0, H9c2 protect -7, ABHD5 PLIN5 PPI -2, DAGLB inh -6, Rtt109 Vps75 22, Myeloid diff MLP active, Myeloid diff CP1 inactive and GFP autofluor 0.
`c1ccc(-c2nnc(SCc3nc4ccccc4[nH]3)n2Cc2ccco2)cc1` gave HGIII-sPLA2 inh -1, H9c2 protect 9, ABHD5 PLIN5 PPI 7, DAGLB inh 2, Rtt109 Vps75 -2 and Myeloid diff MLP inactive.
Screening Cc1nn(-c2ccc(C(=O)N3CCN(S(=O)(=O)c4ccccc4C(F)(F)F)CC3)cc2)c(C)c1Cl returned HGIII-sPLA2 inh 5, H9c2 protect -10, ABHD5 PLIN5 PPI -8, DAGLB inh -4, Rtt109 Vps75 6 and Myeloid diff MLP inactive.
Screening Cc1ccc(C)c(N2CCN(C(=O)c3ccc4nc(N5CCOCC5)sc4c3)CC2)c1 returned HGIII-sPLA2 inh 1, H9c2 protect -6, ABHD5 PLIN5 PPI 7, DAGLB inh 0, Rtt109 Vps75 31 and Myeloid diff MLP inactive.
`Cc1cccc(NC(=O)c2ccccc2SCc2ccc(F)cc2)n1` gave HGIII-sPLA2 inh 9, H9c2 protect -10, ABHD5 PLIN5 PPI -6, DAGLB inh -8, Rtt109 Vps75 -10, Myeloid diff MLP active, Myeloid diff CP1 inactive and GFP autofluor 0.
For CCOc1ccccc1NC(=O)NC1(C(=O)NCc2cccnc2)CCCCC1 the results were HGIII-sPLA2 inh 12, H9c2 protect 1, ABHD5 PLIN5 PPI 2, DAGLB inh -1, Rtt109 Vps75 -1, Myeloid diff MLP inactive, Myeloid diff CP1 inactive and GFP autofluor 0.
For CS(=O)(=O)c1nc(S(=O)(=O)c2ccc(Cl)cc2)c(N2CCC3(CC2)OCCO3)s1 the results were HGIII-sPLA2 inh -2, H9c2 protect 10, ABHD5 PLIN5 PPI 0, DAGLB inh -2, Rtt109 Vps75 -5 and Myeloid diff MLP inactive.
Screening CN(C)S(=O)(=O)c1cccc(NC(=O)c2cccc(S(=O)(=O)N3CCCCCC3)c2)c1 returned HGIII-sPLA2 inh -34, H9c2 protect -7, ABHD5 PLIN5 PPI -8, DAGLB inh -5, Rtt109 Vps75 34, Myeloid diff MLP active, Myeloid diff CP1 inactive and GFP autofluor 0.
For O=C(NCCCn1ccnc1)NC(C(F)(F)F)C(F)(F)F the results were HGIII-sPLA2 inh -5, H9c2 protect -3, ABHD5 PLIN5 PPI 5, DAGLB inh 1, Rtt109 Vps75 14, Myeloid diff MLP inactive, Myeloid diff CP1 inactive and GFP autofluor 0.
`O=C(COC(=O)CCCC1=NS(=O)(=O)c2ccccc2N1)Nc1ccccc1` gave HGIII-sPLA2 inh -1, H9c2 protect -2, ABHD5 PLIN5 PPI -6, DAGLB inh 1, Rtt109 Vps75 0 and Myeloid diff MLP inactive.
CCN(CC)C(=O)CSc1nnc([C@@H](NC(=O)OC(C)(C)C)C(C)C)o1 was read as HGIII-sPLA2 inh -1, H9c2 protect 0, ABHD5 PLIN5 PPI 11, DAGLB inh -5, Rtt109 Vps75 6, Myeloid diff MLP inactive, Myeloid diff CP1 inactive and GFP autofluor 1.
For COc1cccc(N2CCN(S(=O)(=O)c3ccc4ccccc4c3)CC2)c1 the results were HGIII-sPLA2 inh -3, H9c2 protect -12, ABHD5 PLIN5 PPI 3, DAGLB inh -2, Rtt109 Vps75 45, Myeloid diff MLP inactive, Myeloid diff CP1 inactive and GFP autofluor 0.
`COc1ccc(C(=O)COC(=O)c2cnc(C)cn2)cc1OC` gave HGIII-sPLA2 inh 2, H9c2 protect 11, ABHD5 PLIN5 PPI -3, DAGLB inh -2, Rtt109 Vps75 3, Myeloid diff MLP inactive, Myeloid diff CP1 inactive and GFP autofluor 0.
Screening CCOc1ccc(NC(=O)CCN2CCN(C)CC2)cc1 returned HGIII-sPLA2 inh 1, H9c2 protect -2, ABHD5 PLIN5 PPI -2, DAGLB inh 0, Rtt109 Vps75 3 and Myeloid diff MLP inactive.
For Cc1c(C(=O)OC(C)C)[nH]c2c1C(=O)CC(C)(C)C2 the results were HGIII-sPLA2 inh -1, H9c2 protect 2, ABHD5 PLIN5 PPI -5, DAGLB inh -3, Myeloid diff MLP active, Myeloid diff CP1 inactive and GFP autofluor 0.
For O=C(C1=NOC2(C1)C(=O)Nc1ccccc12)N1CCCC1 (stereo unspecified) the results were HGIII-sPLA2 inh 1, ABHD5 PLIN5 PPI -1 and Myeloid diff MLP inactive.
`COCCCn1c(=O)/c(=C\c2ccccc2OC(F)F)s/c1=C(/C#N)C(N)=O` gave HGIII-sPLA2 inh 7, H9c2 protect 7, ABHD5 PLIN5 PPI 10, DAGLB inh -6, Rtt109 Vps75 -5 and Myeloid diff MLP inactive.
COc1ccc(C(=O)N/N=C/c2ccc(OC)c(OS(=O)(=O)c3ccccc3)c2)cc1 was read as HGIII-sPLA2 inh -13, H9c2 protect 40, ABHD5 PLIN5 PPI -5, DAGLB inh -2 and Myeloid diff MLP inactive.
`Fc1ccc(-c2nc3ccc(Br)cn3c2Cc2ccccc2)cc1` gave HGIII-sPLA2 inh -10, H9c2 protect -16, ABHD5 PLIN5 PPI -3, DAGLB inh 0 and Myeloid diff MLP inactive.
`Cc1cc2c(n1-c1ccc(Br)cc1)CC(C)(C)CC2=O` gave HGIII-sPLA2 inh -24, H9c2 protect 5, ABHD5 PLIN5 PPI -5, DAGLB inh -2, Rtt109 Vps75 7, Myeloid diff MLP inactive, Myeloid diff CP1 inactive and GFP autofluor 0.
`COC(=O)c1ccc(NC(=O)N2CCC(O)(c3cccnc3)CC2)cc1` gave HGIII-sPLA2 inh 2, H9c2 protect 5, ABHD5 PLIN5 PPI -2, DAGLB inh -1, Rtt109 Vps75 2 and Myeloid diff MLP inactive.
